Experimental data published in the supplement of paper PMC10338343.
± gives the standard deviation. The full ranking holds about 3,700 sequences; the median of “pre-steady-state target cleavage rate” is about 0.02, and the highest 2% start at about 0.23. The sample as a whole holds a higher share of the highest values than the screen did.

What follows are sequences tested on MILI (PIWIL2) piRISC loaded with Kctd7 piRNA (26 nt) (assay: pre-steady-state target cleavage rate (min^-1); MIWI and MILI are mouse PIWI proteins and EfPiwi is from a freshwater sponge; tags in brackets are library labels; higher = faster piRNA-guided slicing of the target). Details: guide: Kctd7 piRNA 5'p-UGUUAAUCUCUCAGAGAAGGUGACAG; auxiliary factor: 500 nM mouse GTSF1.
Protocol: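 Cleave-'n-Seq: a library of target RNAs (target site embedded in constant flanks, ACAGCATTCCGCGTTAGTGATATCCG... 5' flank; DNA-blocked outside the site) at 0.1 nM was incubated with 1 nM active mouse MILI or MIWI piRISC (synthetic 5'-monophosphorylated piRNA guide) with or without 500 nM mouse GTSF1 at 33 °C for 1 min to 16 h. Uncleaved targets were sequenced and normalised to non-target controls, and the pooled three trials were fitted to a burst-and-steady-state model to give the pre-steady-state cleavage rate (min^-1; k3 is constrained to at most 1e-4). Sequence is the target site only; target names encode pairing extent (gX:gY) and contiguous / 1-mismatch / 2-mismatch / bulge geometry. Fits with R² ≤ 0 are excluded.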

Sequence	pre-steady-state target cleavage rate
UAGUCUGUCACCUUCUCUGAGAGAUUAAAA	0.12 ± 0.031
UAGUGACAGUGCUUCUCUGAGACAUAAACA	< 0.0001
UAGUGAGUCACCUUCUCUGAGAGUUUAACA	0.277 ± 0.061
UAGUCUUCACCUUCUCUGAGAGAUUAACA	0.213 ± 0.019
UAGUGAGUCACCUUCUCUGAGGAGAUUAACA	0.0247 ± 0.011
UAGUCUGUCACCUUCUCAGAGAGAAUAACA	0.0517 ± 0.017
UAGUCUGUCUCCUUCUCUGAGAGAUUAUGA	0.0111 ± 0.0041
UAGUGACAGUGGAACUCUGACAGAUUAUCA	< 0.0001
UAGUGAGUCACCUUCUUCUGAGAGAUUAACA	0.0918 ± 0.028
UAGUCUGUCACCUUCUCUGAGAGAUUAACG [g2:g26:cont:t1G]	0.196 ± 0.011
UAGUGAGUCACCUUCUCUGAGAGGUUAACA	0.142 ± 0.019
UAGUGACACACCUUCUCUGAGAGAUUUUCA	0.064 ± 0.02
UAGUGACAGACGUUCUCUCAGAGAUUAACA	0.0137 ± 0.0054
UAGUGUGUCACCUUCUCUGAGAGAUUAACA [g2:g25:cont:t1A]	0.216 ± 0.015
UAGUGACACACCUUCUGAGAGAGAUUAUGA	0.0134 ± 0.0078
UAGUGUGUCACCAUCUCUGAGAGAUUUACA	0.158 ± 0.033
UAGUGUGUCACCUUCUGUGAGAGUUUAACA	0.0964 ± 0.027
UAGUGACACACCUUCUCUGAGAGAUUAUGA	0.0394 ± 0.012
UAGUGAGUCACCUUCUCUGAAGAGAUUAACA	0.0119 ± 0.0044
UAGUGACAGACCGUCUCUGAGAGAUUAACA	0.0355 ± 0.0065
UAGUGUGUCAGCUUCUGUGAGAGAUUAACA	0.129 ± 0.013

Sequence	pre-steady-state target cleavage rate
UAGUGACUCACCUUCUCUGAGAGAUUAAAA	0.0677 ± 0.02
UAGUGAGUCACCUUCUCUGAGAGAUUACA	0.153 ± 0.033
UAGUGACUCACCUUCUCUGAGAGAUUCACA	0.314 ± 0.091
UAGUGUGUCACCUACUCUGAGAGAUUAUGA	0.0343 ± 0.015
UAGUGUGUCACCUUCUCGGAGAGAUUAACA	0.153 ± 0.017
UAGUGAGUCACCUUCUCUGAGAGAUUCAACA	0.279 ± 0.054
UAGUCUGUCACCUUCUCUGAGAGAUAUAACA	0.235 ± 0.03
UAGUGACACAGGAUCUCUGAGAGAUAUUGA	< 0.0001
UAGUCUGUCACCUUGCUCUGAGAGAUUAACA	0.299 ± 0.059
UAGUGACAGUCCUUCUAUGAGAGAUUAACA	0.0377 ± 0.013
UAGUCUGUCACCUUCUCUGAGAGAUAACA	0.0928 ± 0.025
UAGUGAGUACCUUCUCUGAGAGAUUAACA	0.113 ± 0.014
UAGUGAGUCACCUUCUCAGAGAGAUUUACA	0.0954 ± 0.024
UAGUGUGUCACCUUCUCUGAGAGAUUAACG [g2:g25:cont:t1G]	0.267 ± 0.02
UAGUGACAGACCUUCUGUGAGAGAUUAACA	0.087 ± 0.012
UAGUGACUCACCUUCUCUGAGAGAUUAAACA	0.251 ± 0.035
UAGUGACUCACCUUCUCUGAGAGAUUAAA	0.13 ± 0.031
UAGUGAGUCACGUUCUCUGUGAGAUUAACA	0.0376 ± 0.0033
UAGUCUGUCACCUUCUCUGAGAGCUUAACA	0.148 ± 0.016
UAGUAUGUCACCUUCUCUGAGAGAUUAACA	0.211 ± 0.019
